Data on 19 compounds can be found in PubChem BioAssay (NCATS).

Results filed as inconclusive are left out. A number with no mark means an inactive call. The source made the active and inactive calls. Unless noted, calls come from the whole dose curve.

Assay [1] is described as follows: Cell Viability - BJ (AID 421).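 Note: potency is the fitted concentration of half-maximal effect; cells exposed to compound for 40 hours at 37 °C before readout.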 The following applies: BJ fibroblast viability, qHTS. The procedure, abridged:
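Quantitative HTS: ATP depletion in BJ cells after 40 hr compound exposure in complete culture medium, detected with CellTiter-Glo; AC50 from standard Hill fits.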
For orientation: Quantitative high-throughput screening tests each substance at several concentrations.

Assay [2] is described as follows: Cell Viability - Jurkat (AID 426;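 active = dose-dependent loss of cell ATP signal giving a full or clear fitted curve, ranked by lower potency value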; note: potency is the fitted concentration of half-maximal effect). The following applies: qHTS. The procedure, abridged: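 Luminescent ATP read-out (CellTiter-Glo, 20 min at room temperature) after 40 hr compound exposure at 37 °C of Jurkat E6-1 cells, 5000/well. Decreased ATP taken as cytotoxicity; AC50 from standard Hill equation.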
Assay [3] in a line: Cell Viability - Hek293 (AID 427;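 active = compounds whose dose-response curve shows a full or clear partial loss of cell viability, called from curve shape rather than a numeric limit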;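 note: potency is the fitted concentration of half-maximal effect; cells exposed to compound for 40 hours at 37 °C before reading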). The following applies: qHTS. Summed up: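 AC50 values derive from Hill-modelled concentration-response of ATP-based luminescence, normalized between DMSO-only and 100 uM tamoxifen controls. Cells were exposed in complete culture medium for 40 hr at 37 °C before detection.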
Assay [4] can be described thus: Cell Viability - HepG2 (AID 433). Note: potency is the fitted concentration of half-maximal effect. Particulars: qHTS. Summed up:
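HepG2 hepatocellular carcinoma cells (1500/well) were treated with compounds for 40 h at 37 °C in complete medium; intracellular ATP was read by CellTiter-Glo luminescence. Data were normalized to DMSO and 100 uM tamoxifen, and AC50 came from Hill fits.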

Assay [5] in a line: Cell Viability - MRC5 (AID 434).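 Note: potency is the fitted concentration of half-maximal effect; potency reflects cytotoxicity seen as loss of intracellular ATP.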 The following applies: MRC5 lung fibroblast viability, qHTS. Summed up: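 AC50 values come from Hill-equation fits of intracellular ATP loss, measured by CellTiter-Glo luminescence. Normal lung fibroblasts (MRC5) had 40 hr compound treatment at 37 C, normalized between DMSO and 100 uM tamoxifen.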
The nature of assay [6]: Cell Viability - SK-N-SH (AID 435).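 Note: potency is the fitted concentration of half-maximal effect; compound exposure lasted 40 h at 37 °C.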 Particulars: SK-N-SH neuroblastoma cell viability qHTS. The procedure, abridged:
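SK-N-SH human neuroblastoma cells (1500/well) were exposed to compounds in complete medium for 40 h at 37 °C, and intracellular ATP was then measured by CellTiter-Glo luminescence. AC50 was taken from Hill fits, normalized to DMSO and 100 uM tamoxifen.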

A short description of assay [7]: NFAT Signaling Pathway (AID 444; active = well fitted curve in either direction with a large enough effect, not every such curve was filed as active;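 note: carbachol stimulus at about its EC50 of 1 µM final; % is set by controls: 0 for no effect and ±100 for the full control effect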). Particulars: Jurkat NFAT-bla M1, carbachol, beta-lactamase ratio, 5 h; at 17.2 µM (top of the series) unless noted. Summed up:
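Read-out: CCF4 FRET ratio (460 nm/530 nm) after 1 h RT dye loading, used for %activity and AC50 from titration series. Cells: Jurkat NFAT-β-lactamase/M1 line, treated with compound plus 1 uM carbachol for 5 h, 37 °C.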

`OC[C@H]1O[C@@H]2O[C@H]3[C@H](O)[C@@H](O)[C@@H](O[C@H]4[C@H](O)[C@@H](O)[C@@H](O[C@H]5[C@H](O)[C@@H](O)[C@@H](O[C@H]6[C@H](O)[C@@H](O)[C@@H](O[C@H]7[C@H](O)[C@@H](O)[C@@H](O[C@H]1[C@H](O)[C@H]2O)O[C@@H]7CO)O[C@@H]6CO)O[C@@H]5CO)O[C@@H]4CO)O[C@@H]3CO`: the Potency in assay [1], in assay [2], in assay [3], in assay [4], in assay [5] and in assay [6] was more than 92 µM throughout.
Take `C[C@H](CCC(=O)O)[C@H]1CC[C@H]2[C@@H]3CC[C@@H]4C[C@H](O)CC[C@]4(C)[C@H]3C[C@H](O)[C@]12C`: the Potency in assay [1], in assay [2], in assay [3], in assay [4], in assay [5] and in assay [6] was more than 92 µM throughout.
For `ClC(Cl)Cl`, the Potency in assay [1], in assay [2], in assay [3], in assay [4], in assay [5] and in assay [6] was more than 92 µM each time.
With `NCCN`, the Potency in assay [1], in assay [2], in assay [3], in assay [4], in assay [5] and in assay [6] was more than 92 µM throughout.
As to `C=C1C(CCl)(CCl)C2(Cl)C(Cl)C(Cl)C1(Cl)C2(Cl)Cl` (stereo unspecified), the Potency is 31 µM (active) in assay [2]; 48.2 µM (active) in assay [3]; more than 92 µM in assay [4]; more than 92 µM in assay [5]; 50 µM (active) in assay [6].
Take `CCCCO`: the Potency in assay [1], in assay [2], in assay [3], in assay [4], in assay [5] and in assay [6] was more than 92 µM in each case.
Take `c1ccc2ccccc2c1`: the Potency in assay [1], in assay [2], in assay [3], in assay [4], in assay [5] and in assay [6] was more than 92 µM in each case.
For the compound `CO/N=C(/C(=O)N[C@@H]1C(=O)N2C(C(=O)O)=C(COC(N)=O)CS[C@H]12)c1ccco1`, the Potency in assay [1], in assay [2], in assay [3], in assay [4], in assay [5] and in assay [6] was more than 92 µM in each case.
For `O.O.O.O.O.O.O.O=S(=O)([O-])[O-].[Co+2]`, the Potency in assay [1], in assay [3], in assay [4], in assay [5] and in assay [6] was more than 92 µM each time.
As to `C/C=C/C=C/C(=O)O`, the Potency in assay [1], in assay [2], in assay [3], in assay [4], in assay [5] and in assay [6] was more than 92 µM in each case.
For the compound `Nc1nccs1`, the Potency in assay [1], in assay [2], in assay [3], in assay [4], in assay [5] and in assay [6] was more than 92 µM in each case.
Turning to `OB(O)O`, the Potency in assay [1], in assay [2], in assay [3], in assay [4], in assay [5] and in assay [6] was more than 92 µM in each case.
On to `Nc1ccc(N=Nc2ccccc2)c(N)n1`, for which the Potency in assay [1], in assay [3], in assay [4], in assay [5] and in assay [6] was more than 92 µM in each case. The activity change, negative = inhibition in assay [7] is -10%.
`Oc1cccc(O)c1O`: the Potency in assay [4] and in assay [5] was more than 92 µM throughout.
On to `OCC(O)CO`, for which the Potency in assay [1], in assay [2], in assay [3], in assay [4], in assay [5] and in assay [6] was more than 92 µM in each case.
Turning to `CC(C)(C)CC(C)(C)c1ccc(OCCO)cc1`, the Potency in assay [1], in assay [2], in assay [5] and in assay [6] was more than 92 µM throughout.
In the case of `CCOC(C)OCC`, the Potency in assay [1], in assay [2], in assay [3], in assay [4], in assay [5] and in assay [6] was more than 92 µM throughout.
As for `OCl`, the Potency in assay [1], in assay [2], in assay [3], in assay [4], in assay [5] and in assay [6] was more than 92 µM in each case.
For the compound `Cc1ncc[nH]1`, the Potency in assay [1], in assay [2], in assay [3], in assay [4], in assay [5] and in assay [6] was more than 92 µM throughout.
